# ADAM17 inh – ADAM17 inhibition, QFRET primary screen | P78536 | recombinant ADAM17, EDANS/DABCYL FRET peptide cleavage | inhibition, % at 6.95 µM | 370,000 tested, 0.83% active;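 active means inhibition above the mean of compounds lying between control limits plus 3 SD, set per campaign, cut at about 8.5% in these data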;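 further: 0% = DMSO-only wells as the low control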
# PLCb3 inh – PLC-beta3 (human) inhibition, primary screen | Purified PLC-beta3, fluorogenic substrate, fluorescence | inhibition, % at 12.2 µM | 370,000 tested, 0.18% active | AID 720704; in the data active means inhibition above about 11%;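 further: 0% = median of compound wells on plate and 100% = full blocker control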
# proKLK7 act – proKLK7 (human) activation, primary screen. purified proKLK7, EDANS-DABCYL substrate fluorescence; 100% is mature enzyme control, 0% vehicle. activation, % at 7 µM. 370,000 tested, 0.9% active. AID 652039;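 active means activation above the mean of all tested compounds plus 3 SD, computed per campaign excluding outliers beyond control limits, cut at about 13% in these data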
# ADAM10 inh – inhibitors of human ADAM10. O14672. recombinant ADAM10, EDANS/DABCYL FRET peptide cleavage, 3 h. inhibition, % at 7 µM. 370,000 tested, 0.62% active. AID 720582;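 active means inhibition above a per-campaign cutoff equal to the mean of compounds falling between control-based bounds plus 3 SD, cut at about 20% in these data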;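 further: 0% = DMSO wells while the 100% control is not disclosed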
# Target sequence (O14672 214-748 limits assumed): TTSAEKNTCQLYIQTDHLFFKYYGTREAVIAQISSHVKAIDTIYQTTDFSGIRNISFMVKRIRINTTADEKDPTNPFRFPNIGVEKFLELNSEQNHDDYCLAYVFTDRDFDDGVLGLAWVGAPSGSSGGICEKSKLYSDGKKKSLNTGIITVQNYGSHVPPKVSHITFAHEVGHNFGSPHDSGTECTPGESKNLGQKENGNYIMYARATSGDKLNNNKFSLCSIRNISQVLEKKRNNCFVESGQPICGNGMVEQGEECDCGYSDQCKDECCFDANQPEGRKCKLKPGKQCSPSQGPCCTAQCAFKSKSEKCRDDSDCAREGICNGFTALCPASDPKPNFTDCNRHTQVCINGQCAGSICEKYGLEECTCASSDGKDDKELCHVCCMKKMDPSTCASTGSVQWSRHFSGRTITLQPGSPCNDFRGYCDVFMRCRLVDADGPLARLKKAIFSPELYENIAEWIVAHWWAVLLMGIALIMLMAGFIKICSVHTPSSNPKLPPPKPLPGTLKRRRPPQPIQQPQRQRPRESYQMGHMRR
# PLCg1 inh – inhibitors of human phospholipase C gamma1; inhibition, % at 12.2 µM; purified PLC-gamma1, fluorogenic substrate, fluorescence; AID 720700; 370,000 tested, 0.84% active; in the data active means inhibition above about 9.5%
# ADAM10 confirm – human ADAM10 inhibition, confirmation; inhibition, % at 6.95 µM; ADAM10 QFRET peptide cleavage, EDANS fluorescence; AID 743208; 2,100 tested, 1% active; shares compounds with ADAM10 inh;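 active means inhibition above about 20% chosen separately for each screening run, limit read from the data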;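 further: 0% = DMSO wells and 100% = marimastat wells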
# ADAM17 counter – inhibits human ADAM17 in ADAM10 exosite counter-screen | shares compounds with ADAM10 inh | inhibition, % at 6.95 µM | ADAM17 QFRET peptide cleavage, EDANS fluorescence | AID 743214 | 2,100 tested, 0.5% active;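 active means mean triplicate inhibition above the solvent-only control wells' mean plus 3 SD, cut at about 12% in these data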;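 further: 0% = DMSO wells and 100% = marimastat wells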
# ADAM10 counter – inhibits human ADAM10 in ADAM17 exosite counter-screen; shares compounds with ADAM17 inh; recombinant ADAM10, EDANS/DABCYL FRET peptide cleavage, 3 h; inhibition, % at 6.95 µM; 2,900 tested, 47% active;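 active means mean inhibition over the triplicate runs exceeds the activity threshold set in the earlier primary screen, cut at about 20% in these data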;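 further: 0% = DMSO wells and 100% = marimastat wells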
# ADAM17 confirm – confirmation of inhibitors of human ADAM17; inhibition, % at 6.95 µM; recombinant ADAM17, EDANS/DABCYL QFRET peptide cleavage; 2,900 tested, 65% active; AID 743257; shares compounds with ADAM17 inh;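 active means mean inhibition across replicates above the hit cutoff set in the primary screen, cut at about 8.5% in these data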;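 further: 0% = DMSO wells and 100% = marimastat wells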
# * marks the source's active call; other numbers are inactive results; nt = no result shown. Shown are actives, neighbours in structure and some others; about 2.9% of the full set was active somewhere.
SMILES,ADAM17 inh,PLCb3 inh,proKLK7 act,ADAM10 inh,PLCg1 inh,ADAM10 confirm,ADAM17 counter,ADAM10 counter,ADAM17 confirm
O=C1N[C@@H](Cc2c[nH]c3ccccc23)COC(=O)[C@H](Cc2ccc(F)cc2)C/C=C\C[C@@H]1CC(=O)N(CCO)Cc1ccccc1,4.3,-0.3,0.9,10.2,0.4,nt,nt,nt,nt
Cc1ccc(NC(=O)c2cccs2)cc1S(=O)(=O)Nc1cccc(Cl)c1,19.6*,5.2,0.8,36.8*,7.3,2.2,1.5,11.3,6.1
Cc1ccccc1NC1=NS(=O)(=O)c2ccccc21,-0.8,1.9,0.7,0.7,1.8,nt,nt,nt,nt
Cc1cc(O)c(-c2n[nH]c3c2C(c2cccc(O)c2)N(Cc2cccnc2)C3=O)cc1Cl (stereo not drawn),9.6*,-10.3,-0.4,21.5*,-8.0,5.0,1.3,9.5,7.6
COc1ccc(C(O)c2nc(-c3ccc4ccccc4c3)cs2)cc1 (stereo not drawn),19.5*,-5.1,0.1,41.9*,4.8,6.4,3.0,20.6*,13.8*
Cc1ccc(NS(=O)(=O)c2ccc(C)c(NC(=O)c3ccc(S(=O)(=O)N4CCCCCC4)cc3)c2)c(C)c1,8.8*,-1.8,-0.8,23.3*,-2.4,10.2,2.5,45.7*,23.6*
CN(CC(=O)Nc1ccc(Cl)c(C(F)(F)F)c1)C(=O)CC1Sc2ccccc2NC1=O (stereo not drawn),13.5*,0.9,-0.5,33.4*,8.4,1.1,0.3,26.3*,12.9*
CCOc1cc(-c2nc(-c3ccccc3)c(-c3cc([N+](=O)[O-])ccc3C)[nH]2)ccc1O,11.5*,-1.2,-1.2,30.9*,-0.4,7.0,3.1,21.1*,11.9*
NC(=O)c1ncn([C@@H]2O[C@H](C(=O)N3CCCN(Cc4ccccc4F)CC3)[C@@H](O)[C@H]2O)n1,-0.5,2.3,-0.6,-3.3,1.2,nt,nt,nt,nt
CC(O)(c1ccc(F)c(F)c1)c1nc(-c2cc3ccccc3o2)cs1 (stereo not drawn),9.6*,0.1,0.1,27.2*,-2.6,12.4,3.3,36.4*,18.1*
Cc1nn(-c2cccc(Cl)c2)c2c1C(c1ccncc1)C(C#N)=C(N)O2 (stereo not drawn),-4.1,-7.1,0.2,4.1,-2.9,nt,nt,nt,nt
COc1ccc(OC)c(NC(=S)NCCC(c2ccccc2)c2ccccc2)c1,8.7*,1.9,-0.1,21.4*,2.6,6.9,1.5,23.4*,21.6*
CCCOc1ccc(C2C(C(=O)c3ccco3)=C(O)C(=O)N2CCCn2ccnc2)cc1OC (stereo not drawn),0.8,-18.3,1.0,-17.7,-13.3,nt,nt,nt,nt
Cc1ccc(C)c(N(CC(=O)Nc2cc(Cl)ccc2Oc2ccccc2)S(C)(=O)=O)c1,10.4*,3.2,-0.9,29.0*,4.3,5.5,2.8,23.7*,13.3*
COC(=O)CC#C[C@@H](C)[C@H](NS(=O)(=O)c1ccc(C)cc1)C(C)(C)C,-3.6,-2.7,-0.2,-5.5,-2.1,nt,nt,nt,nt
C=CCN(C)CC#CCCCCl,-3.3,0.5,-0.5,-8.0,-1.1,nt,nt,nt,nt
CN1CCN(CCCNC(=O)c2ccc3c(Cl)c4c(nc3c2)CCCC4)CC1,-0.8,-6.1,0.1,0.5,-1.2,nt,nt,nt,nt
CN(C)c1ccc(-c2cc3ccccc3c(=O)o2)cc1,-28.5,-441.7,2.6,-66.8,-338.0,nt,nt,nt,nt
OC(c1ccc(Cl)c(F)c1)c1ncc(-c2cccc(C(F)(F)F)c2)[nH]1 (stereo not drawn),10.6*,6.8,0.3,31.5*,9.3,1.5,0.6,26.1*,14.4*
FC(F)(F)c1cccc(NC(=S)NCC2COc3ccccc3O2)c1 (stereo not drawn),9.2*,3.4,-0.2,28.4*,5.7,10.5,3.0,43.6*,18.1*
CCCNc1cc(C)c(C#N)c2nc3ccccc3n12,-107.1,-155.7,6.6,-355.5,-115.1,nt,nt,nt,nt
CCCc1cc2c(OC)ccc(O)c2c(=O)n1C,-0.6,-37.7,0.9,-7.6,-28.1,nt,nt,nt,nt
OC(c1ccccc1)(c1nc(-c2cccc3cccnc23)cs1)C(F)(F)F (stereo not drawn),5.4,-9.7,-0.1,-4.4,7.2,nt,nt,nt,nt
O=S(=O)(c1ccc(F)cc1)N1CCCc2nc(-c3ccc(F)cc3)ccc21,-2.5,-2.0,-0.5,-4.1,1.2,nt,nt,nt,nt
Cc1ccc(N(CC(=O)NCCc2ccc(F)cc2)S(=O)(=O)c2ccc(Cl)c([N+](=O)[O-])c2)c(C)c1,12.0*,3.3,0.8,25.5*,6.1,10.6,2.4,29.4*,15.0*
SMILES,ADAM17 inh,PLCb3 inh,proKLK7 act,ADAM10 inh,PLCg1 inh,ADAM10 confirm,ADAM17 counter,ADAM10 counter,ADAM17 confirm
COc1ccc(C)cc1NC(=O)C(Sc1nnc(-c2ccncc2)n1-c1ccc(Cl)cc1)c1ccccc1 (stereo not drawn),11.3*,-1.2,0.4,24.9*,7.3,3.2,2.1,30.5*,21.7*
Cc1ccc(C)c(OCC(=O)N(C)CC(=O)Nc2ccc(Cl)c(C(F)(F)F)c2)c1,8.8*,-1.6,0.3,22.9*,6.2,3.9,0.5,31.1*,17.3*
COCCCN1C(=O)c2[nH]nc(-c3cc(C)cc(C)c3O)c2C1c1ccc(O)c(OC)c1 (stereo not drawn),2.4,-3.3,-0.7,3.9,0.6,nt,nt,nt,nt
O=C(Nc1ccnn1C1CCN(C(=O)c2cccc(Cl)c2)CC1)C1CC1,-4.7,-7.7,0.0,-2.2,0.9,nt,nt,nt,nt
CC(C)c1ccc(NS(=O)(=O)c2ccc(Cl)nc2)cc1,1.7,1.5,0.6,16.6,3.7,nt,nt,nt,nt
Nc1[nH]c(C(=O)c2ccccc2)c(-c2cccc(C(F)(F)F)c2)c1C(=O)NCCc1c[nH]c2ccccc12,9.0*,-12.9,0.0,23.6*,-12.2,11.7,2.7,27.4*,14.5*
N#Cc1c2c(c(NCCOCCO)n3c1nc1ccccc13)CCCC2,-73.2,-354.9,6.3,-196.2,-237.3,nt,nt,nt,nt
